Assay outcomes deposited in PubChem BioAssay by National Center for Advancing Translational Sciences (NCATS).
Most compounds without a hit are left out; they make up all but 6% or so of the library.
DRD3 antagonist = qHTS of D3 Dopamine Receptor Antagonist: qHTS; D3R cells, DiscoveRx beta-arrestin luminescence, antagonist mode; active compounds read low; max response, negative = inhibition, %; 360,000 tested, 2.5% active; AID 652054, 2013; D(3) dopamine receptor (Homo sapiens), P35462; in the data active means max response below about -50%; inconclusive means no clear call, values can overlap the other calls; further: on the % scale 0 is the no-effect control and ±100 the full control effect
Target sequence (P35462 whole entry, looked up): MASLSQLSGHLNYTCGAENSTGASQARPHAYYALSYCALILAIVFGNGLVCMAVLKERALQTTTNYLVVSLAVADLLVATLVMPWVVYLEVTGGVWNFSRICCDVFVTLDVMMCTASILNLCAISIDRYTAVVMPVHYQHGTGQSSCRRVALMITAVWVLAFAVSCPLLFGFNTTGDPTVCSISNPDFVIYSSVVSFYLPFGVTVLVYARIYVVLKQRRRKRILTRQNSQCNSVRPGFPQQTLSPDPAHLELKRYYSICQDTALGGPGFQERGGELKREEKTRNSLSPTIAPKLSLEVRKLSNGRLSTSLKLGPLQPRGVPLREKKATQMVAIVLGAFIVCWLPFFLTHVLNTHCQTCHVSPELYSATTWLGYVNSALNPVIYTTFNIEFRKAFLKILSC
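Cells plated overnight at 1500 cells/well, then exposed to library compounds with dopamine controls for 90 minutes at 37 degrees C. DiscoveRx reagent added for 30–60 minutes at room temperature; luminescence read, quantitative HTS format.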
D1 potentiator = Potentiators of Human D1 Dopamine Receptor: qHTS; D(1A) dopamine receptor (Homo sapiens), P21728; 360,000 tested, 0.036% active; HEK293 TREx D1 cells, calcium flux, dopamine EC20 potentiation; potentiation, % at 10 µM; in the data active means potentiation above about 30%; further: 0% is about no effect
D1 antag = Antagonist of Human D 1 Dopamine Receptor: qHTS; D(1A) dopamine receptor (Homo sapiens), P21728; HEK293 TREx D1 cells, calcium flux, dopamine EC80; active compounds read low; activity change, negative = inhibition, % at 10 µM; 360,000 tested, 3.2% active; AID 504652, 2011; in the data active means activity change below about -30%; further: on the % scale 0 is the no-effect control and ±100 the full control effect
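Tetracycline-induced HEK293 Trex D1 cells, force-coupled to calcium, dye-loaded; compounds added and read 180 s, then EC80 dopamine added and calcium flux tracked kinetically another 180 s.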
D3 ag = qHTS of D3 Dopamine Receptor Agonist: qHTS; D3R DiscoveRx beta-arrestin cells, luminescence, 90 min; max activation, %; 410,000 tested, 0.58% active; in the data active means max activation above about 30%; further: 0% is about no effect
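Agonist mode: compounds and dopamine controls were applied to plated cells for 90 min at 37 degrees C after an overnight attachment at 1500 cells/well. Luminescent read-out followed 30 - 60 minutes at room temperature with DiscoveRx detection reagent.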
D1 agonist = Allosteric Agonists of the Human D1 Dopamine Receptor: qHTS; activation, % at 2 µM; HEK293 T-REx D1 cells, calcium flux, agonist mode; 360,000 tested, 1% active; D(1A) dopamine receptor (Homo sapiens), P21728; in the data active means activation above about 30%; further: 0% is about no effect
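Tetracycline-induced HEK293 TREx D1 cells, force-coupled to calcium signalling, were dye-loaded with a no-wash calcium kit. Compound was pin-added after a 10 s baseline. Fluorescence was read kinetically at 1 cycle/s for 180 s, with calcium rises flagged as agonism.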
* = called active by the depositor; ? = inconclusive; nt = not tested or not shown.

SMILES	DRD3 antagonist	D1 potentiator	D1 antag	D3 ag	D1 agonist
COc1ccc(OC)c(CN2CCN(CC(=O)Nc3ccccc3C(=O)NC3CC3)CC2)c1	4.3	-9.8	-12.6	0.4	-1.0
Cc1nn(C(=O)c2c(F)cccc2F)c(C)c1S(=O)(=O)N1CCCCCC1	nt	-3.5	-62.6*	-0.9	4.2
CN1C2CCC1CC(NC(=O)c1ccc(Cl)cc1)C2 (stereo not drawn)	4.0	2.6	-32.0*	11.4	29.9
O=C(Nc1cccc(Cl)c1)N(CCN1CCOCC1)Cc1ccccc1F	0.0	0.3	nt	-1.0	11.4
FC(F)(F)c1ccc(Cl)c(NC(=S)N/N=C/c2ccccc2Cl)c1	-65.9*	-4.8	-9.0	-0.7	0.9
O=C(CCCCn1c(=O)[nH]c2ccsc2c1=O)N1CCN(c2cccc(Cl)c2)CC1	nt	-0.6	-36.4*	4.5	4.3
COc1ccnc(Oc2ccccc2)c1C(=O)N/C=N/OCc1ccc(F)cc1Cl	4.9	0.5	10.9	46.4*	13.5
O=C(Cc1ccc(Cl)cc1)Nc1ncc([N+](=O)[O-])s1	-11.0	-6.5	-43.1*	0.8	31.0*
COCCN1CCN(Cc2ccc(C(=O)NC(C)C)cc2)C(=O)C1=O	nt	-0.1	3.9	-0.7	0.3
COc1cc(C)c(CN2CCN(CC(=O)Nc3ccccc3C(=O)NC3CC3)CC2)cc1OC	-20.8	-5.7	-30.2*	-2.7	0.4
Cc1ccc2cccc(OCC(=O)Nc3ccc4c(c3)OCO4)c2n1	-2.4	0.7	14.9	3.7	2.5
O=C1/C(=C\c2ccc(O)c(O)c2)SC(=S)N1Cc1ccccc1	?	4.8	-4.1	-3.3	77.5*
Cc1cc(-c2csc3nc[nH]c(=S)c23)cc(C)c1C	-6.2	-5.0	-48.7*	2.5	17.1
CCc1ccc(NC(=O)c2cc3c(COC(C)=O)cnc(C)c3oc2=O)cc1	nt	-0.3	-5.8	11.8	0.1
COc1ccccc1N=c1oc2cc(O)ccc2cc1C(=O)NCC1CCCO1 (stereo not drawn)	19.1	-7.1	-8.2	1.8	7.5
COc1ccc(NC(=O)CN2C(=O)C3CC=CCC3C2=O)cc1Cl (stereo not drawn)	2.3	nt	nt	0.2	nt
CNC(=S)SCCOc1ccc(C)cc1	14.1	-7.0	-91.4*	-4.4	2.2
CCN(CCO)Cc1csc2ccc(C(C)(C)C)cc12	3.7	-11.8	-81.7*	-13.9	19.3
CN(C)c1ccc(CNC(=O)c2cccn2-c2nnc(N3CCCCC3)s2)cc1	nt	3.0	3.3	-16.2	2.1
COc1ccc(C2NC(=O)N(C)C3=C2C(=O)N(c2ccc(C)cc2)C3)cc1 (stereo not drawn)	nt	-1.6	11.6	3.8	2.3
O=C(CC1C(=O)NCCN1CCCc1ccccc1)NCCc1ccccc1F (stereo not drawn)	-10.1	2.1	-28.9	2.3	34.1*
O=C(Cc1ccccc1)Nc1ccc(NC(=O)c2ccccc2)c(Cl)c1	-16.4	-5.2	7.1	11.9	4.5
COc1ccc(OCC(O)CN2CCN(Cc3ccc4c(c3)OCO4)CC2)cc1 (stereo not drawn)	-0.2	-0.8	-12.5	-5.5	0.7
Cc1cc(C)cc(NC(=O)C(=O)NCCc2sc(-c3cccc(F)c3)nc2C)c1	nt	0.4	-3.9	-1.4	7.2
Cc1ccc(N2C(=O)CS(=O)(=O)C23C(=O)N(Cc2ccccc2F)c2ccccc23)cc1Cl (stereo not drawn)	nt	-0.1	1.0	7.4	11.2
SMILES	DRD3 antagonist	D1 potentiator	D1 antag	D3 ag	D1 agonist
O=C(N/N=C/c1ccc(O)cc1)c1ccc(COc2cc(Cl)ccc2Cl)o1	?	-4.2	-7.7	7.7	43.4*
Cc1cc(SCC(=O)N/N=C/c2ccc(O)c(O)c2)nc2ccccc12	9.5	2.0	-1.2	1.5	-1.9
CC(C)c1cc(CNC(=O)c2ccc(OC3CCN(Cc4ccccn4)CC3)cc2)on1	8.0	-7.1	-53.5*	-8.2	12.9
CCOC(=O)c1c(Nc2ccc(OC)cc2)nnc(-c2ccccc2)c1-c1ccccc1	nt	0.6	9.3	15.4	0.3
COCCNC(=O)CN(c1ccccc1OC)S(C)(=O)=O	-25.8	0.3	-30.2*	-14.3	2.9
O=C(NCCCN1CCc2ccccc2C1)C1CCN(c2nnc(-n3cccc3)s2)CC1	-82.3*	-2.0	-8.8	-9.4	7.4
CN(C)Cc1ccccc1-c1cccc2nccn12	0.0	nt	nt	-8.0	nt
COc1cccc(OCCn2cc(C(C)=O)c3ccccc32)c1	24.4	-1.3	-31.8*	7.8	23.0
O=C1N(c2ccccc2C(F)(F)F)O[C@@]1(c1ccccc1)C1CCCCC1	-56.7*	1.4	nt	-17.5	1.5
Clc1ccc2c(c1)CNc1c(ncnc1N1CCOCC1)O2	14.6	-9.4	-42.8*	8.2	3.0
CC(O)(C#CCN1CCCCC1)c1ccccc1 (stereo not drawn)	?	-5.0	-2.1	-25.4	4.3
COc1ccc(Cl)cc1NC(=O)CCS(=O)(=O)c1nc(-c2cccs2)cc(C(F)(F)F)n1	nt	-0.3	-34.6*	-18.3	5.3
CCc1ccc2[nH]c(=O)c(CN(Cc3ccccc3)Cc3nnnn3Cc3ccco3)cc2c1	28.9	3.5	7.2	8.8	5.1
O=C(CN1C(=O)NC2(CCCC2)C1=O)Nc1cc(S(=O)(=O)N2CCOCC2)ccc1OCC(F)(F)F	-13.8	-1.0	-49.9*	-24.6	2.4
CCCNc1nc(N)nc(-c2cc(Cl)ccc2OC)n1	-15.7	-0.3	1.5	-6.1	2.6
COc1ccc(CCNC(=O)CC2SC(=NCc3ccccc3OC)NC2=O)cc1 (stereo not drawn)	-12.1	0.1	-8.9	5.2	-2.6
Cc1ccc(C2CC(=O)n3nc(-c4ccc(Cl)cc4)nc3S2)cc1 (stereo not drawn)	nt	-7.2	1.2	-4.2	-0.3
COc1ccc(-c2cn3nc(SCC(=O)Nc4cccc(C)c4C)ccc3n2)cc1	nt	-2.5	1.2	2.7	1.5
CCc1nc2ccc(C(=O)N(CC)CCN(C)C)cn2c1N(CC)C(=O)NCCc1ccccc1	?	nt	nt	-12.1	nt
O=S(=O)(Nc1nc2ccccc2[nH]1)c1ccccc1	-55.1*	-2.9	19.7	0.5	10.2
CCOc1ccc(-c2cccc(NS(=O)(=O)c3ccccc3C(F)(F)F)c2)nn1	nt	-2.5	-5.7	0.2	0.9
CCN(CC)S(=O)(=O)c1ccc(NC(=O)COC(=O)CNS(=O)(=O)/C=C/c2ccccc2)cc1	-9.3	-5.7	-30.9*	1.6	6.3
CC(C)(C)OC(=O)NCC12C=CC(O1)C1C(=O)N(Cc3ccccc3)C(=O)C12 (stereo not drawn)	22.5	3.5	-33.4*	6.8	18.2
